Our source for the cell count values is PubChem BioAssay.

A short description of the test: viability loss with induced miR-34 in A549 – imaging, A549 dox-inducible miR-34, nuclei and caspase counts, primary screen (AID 1347080). Further: test concentration not given here. Conditions: A549 miR-34 inducible, Hoechst nuclei count, 48 h; measured here: total cells with miR-34 induction; stronger effect = lower value.
As to `c1cc2cc(N3CCNCC3)ccc2cn1`, the cell count was 5380. For `O=C(NCCN1CCC2(CC1)C(=O)NCN2c1ccccc1)c1ccc2ccccc2c1`, the cell count worked out at 5740. For `c1cc(N2CCNCC2)c2cc[nH]c2c1`, the cell count was found to be 4820. In turn, `CCCCC/C=C\C/C=C\C/C=C\C/C=C\CCCC(=O)NCCS(=O)(=O)O` had a cell count of 5500. Compound `COc1ccc2cc(C(C#N)OC(=O)OCC3OC3c3ccccc3)ccc2c1` (stereo unspecified) yielded a cell count of 5380. Consider `CN1C(=O)[C@]23CC4=CC=C[C@H](O)[C@H]4N2C(=O)[C@@]1(CO)SS3`, for which the cell count worked out at 657. With `CC1OC(=O)C(C(C)C)NC(=O)C(C(C)C)OC(=O)C(C(C)C)NC(=O)C(C)OC(=O)C(C(C)C)NC(=O)C(C(C)C)OC(=O)C(C(C)C)NC(=O)C(C)OC(=O)C(C(C)C)NC(=O)C(C(C)C)OC(=O)C(C(C)C)NC1=O` (stereo unspecified), the cell count stood at 1020. `c1cc(N2CCNCC2)c2cnccc2c1` returned a cell count of 5540. Take `CCCCC/C=C\C/C=C\C/C=C\C/C=C\CCCC(=O)NCCc1c[nH]c2ccc(O)cc12`: the cell count came to 5660. For `CCCCC/C=C\C/C=C\C/C=C\C/C=C\CCCC(=O)Nc1ccc2c(C)cc(=O)oc2c1` the value was 5170. Turning to `CCCN(CCCN)N(O)N=O`, the cell count came to 5850.

For the compound `CCCCCCCCCC(=O)OC[C@H](COP(=O)([O-])OCC[N+](C)(C)C)OC(=O)CCCCCCCCC`, the cell count amounted to 5320.

`CCCCCCC(=O)O[C@H]1CC[C@H]2[C@@H]3CC(=O)C4=CC(=O)CC[C@]4(C)[C@H]3CC[C@]12C` came in with a cell count of 5250. In the case of `C=C1[C@@H](O)[C@@H]2O[C@@]3(CCC2O[C@@H]1[C@@H](O)C[C@H](C)C1O[C@@]2(CCCCO2)CC[C@H]1C)CC[C@H](/C=C/[C@@H](C)[C@@H]1CC(C)=C[C@@]2(O[C@H](C[C@@](C)(O)C(=O)O)CC[C@H]2O)O1)O3` (stereo partly specified), the cell count stood at 423. `CCCCC/C=C\C/C=C\C/C=C\C/C=C\CCCC(=O)Nc1ccc([N+](=O)[O-])cc1` displayed a cell count of 5860. In the case of `CCCCC/C=C\C/C=C\C/C=C\C/C=C\CCCC(=O)NCC(O)CC(=O)O` (stereo unspecified), the cell count stood at 5440.

`CCCCC/C=C\C/C=C\C/C=C\C/C=C\CCCC(=O)NC1CC1`: the cell count turned out to be 5860. For `CCCCCCCCCCCCCCCC(=O)OC[C@H](COP(=O)([O-])OCC[N+](C)(C)C)OC(=O)CCCC=O` the value was 5310.

`CCCCC/C=C\C/C=C\C/C=C\C/C=C\CCCC(=O)NCCF` returned a cell count of 5320. Compound `C[C@]12CCC3c4ccc(OC(=O)N(CCCl)CCCl)cc4CCC3C1CC[C@@H]2O` (stereo partly specified) returned a cell count of 2030. As for `CN=C(NS(=O)(=O)c1ccc(Cl)cc1)N1CC(c2ccccc2)C(c2ccc(Cl)cc2)=N1` (stereo unspecified), the cell count is 4700. For `C=C(C)[C@@H]1CCC(C)=C[C@H]1C1=C(O)C(=O)C(CCCCC)=CC1=O` the value was 5410.

As for `COc1cc(CNC(=O)CCCCCCC(C)C)c(I)cc1O`, the cell count amounted to 5730. `CCCCC/C=C\C/C=C\C/C=C\C/C=C\CCCC(=O)N[C@@H](CO)C(=O)O` registered a cell count of 5850. With `O[C@H]1[C@H]2[C@H](O)CCCN2C[C@H]1O` the figure was 5340; with `CCCCCCCC/C=C\CCCCCCCC(=O)OC[C@@H](COP(O)(O)=S)OC`, 6260.
